Data as given in article PMC5515408, “Sequence-specific DNA binding by MYC/MAX to low-affinity non-E-box motifs”.
Over roughly 5,000 sequences, “log2 normalized fluorescence” has its median near 0.089; the highest 2% begin near 0.81. The entries come from a sample that favours the highest values as a whole.

What follows are sequences tested against MYC (p64);MAX (p21), in MYC:MAX (human;human, UniProt P01106-1;P61244-2 1-439;1-151, |) (assay: protein-binding microarray (anti-MAX antibody); PBM: 15 mM Tris-HCl pH 7.5, 100 mM KCl, 0.075% NP40, 7.5 mM beta-mercaptoethanol, 375 ng/ul BSA, 8 ng/ul poly(dA-dT):(dA-dT), 550 ng complex, 60 min, room tempe; high values mean tight binding). Conditions: protein: recombinant;recombinant; tags: 6xHis;6xHis; copies: 1;1; label: 3' end of printed strand (linker) attached to glass slide; dsDNA, one strand shown.
Procedure, shortened: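 Recombinant His-tagged human MYC:MAX or MAX:MAX dimers (550 ng, expressed in E. coli) were incubated for 60 min at room temperature in Tris-KCl buffer, pH 7.5, with NP40, BSA and poly(dA-dT) competitor. The custom Agilent glass array held ~5000 unique 12-nt sequences, each spotted in triplicate and made double-stranded by primer extension. Bound protein was detected with anti-MAX and secondary antibodies and scanned at 543 nm. Binding is reported as log2 normalized fluorescence.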

Chain of MYC (p64);MAX (p21), in MYC:MAX (P01106 16-454, chain 1 of 2): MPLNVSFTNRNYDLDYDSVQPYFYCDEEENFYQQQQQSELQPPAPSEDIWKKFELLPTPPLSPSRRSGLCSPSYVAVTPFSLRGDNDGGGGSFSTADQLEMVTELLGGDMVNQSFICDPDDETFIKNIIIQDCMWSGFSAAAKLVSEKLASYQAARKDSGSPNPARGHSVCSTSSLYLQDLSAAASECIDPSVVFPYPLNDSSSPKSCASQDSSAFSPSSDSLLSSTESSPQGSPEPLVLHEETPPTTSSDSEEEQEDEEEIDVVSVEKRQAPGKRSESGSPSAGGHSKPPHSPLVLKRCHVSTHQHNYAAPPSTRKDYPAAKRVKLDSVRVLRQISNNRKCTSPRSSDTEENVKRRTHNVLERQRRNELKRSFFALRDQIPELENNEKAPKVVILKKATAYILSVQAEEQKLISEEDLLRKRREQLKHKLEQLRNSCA
Chain of MYC (p64);MAX (p21), in MYC:MAX (P61244 other isoform, or with tags, fused parts or gaps |, chain 2 of 2): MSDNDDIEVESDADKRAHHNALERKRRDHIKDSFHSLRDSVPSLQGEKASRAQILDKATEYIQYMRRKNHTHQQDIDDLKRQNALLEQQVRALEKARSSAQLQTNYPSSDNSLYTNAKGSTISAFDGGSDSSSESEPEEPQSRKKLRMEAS

Row | Sequence | binding signal
1 | CCGGCTCACACGCGGTTTTAATAGCTAAGATTACTATATCGACG | 0.822 log2 normalized fluorescence
2 | CCGGCCCGCACGTGGTATTAATAGCTAAGATTACTATATCGACG | 0.749 log2 normalized fluorescence
3 | CCGGCTGAGTATACGTATTAATAGCTAAGATTACTATATCGACG | 0.0171 log2 normalized fluorescence
4 | CCGGCTGACACGTAGCATTAATAGCTAAGATTACTATATCGACG | 0.484 log2 normalized fluorescence
5 | CCGGCTGAGACGCGGTTTTAATAGCTAAGATTACTATATCGACG | 0.131 log2 normalized fluorescence
6 | CCGGCTGTCATGTGGTATTAATAGCTAAGATTACTATATCGACG | 0.631 log2 normalized fluorescence
7 | CCGGCTGAAAAGGGGTATTAATAGCTAAGATTACTATATCGACG | 0.161 log2 normalized fluorescence
8 | CCGGCTGACGTTGTGTATTAATAGCTAAGATTACTATATCGACG | 0.16 log2 normalized fluorescence
9 | CCGGCTGACACGCGGTCTTAATAGCTAAGATTACTATATCGACG | 1.03 log2 normalized fluorescence
10 | CCGGCAGCCACGTGGTATTAATAGCTAAGATTACTATATCGACG | 0.908 log2 normalized fluorescence
11 | CCGGCTGACACGTGCCTTTAATAGCTAAGATTACTATATCGACG | 0.722 log2 normalized fluorescence
12 | CCGGCTGACAAGTGGGATTAATAGCTAAGATTACTATATCGACG | 0.302 log2 normalized fluorescence
13 | CCGGCTGACACGTGTTTTTAATAGCTAAGATTACTATATCGACG | 0.847 log2 normalized fluorescence
14 | CCGGCTGAAGTTCAGTATTAATAGCTAAGATTACTATATCGACG | 0.0781 log2 normalized fluorescence
15 | CCGGCTGAGTAGTGGTATTAATAGCTAAGATTACTATATCGACG | 0.0775 log2 normalized fluorescence
16 | CCGGCTGAGGGTAGGTATTAATAGCTAAGATTACTATATCGACG | 0.0237 log2 normalized fluorescence
17 | CCGGCTGACTACATGTATTAATAGCTAAGATTACTATATCGACG | 0.419 log2 normalized fluorescence
18 | CCGGCTGAGTACGGGTATTAATAGCTAAGATTACTATATCGACG | -0.0173 log2 normalized fluorescence
19 | CCGGCAACCACGTGGTATTAATAGCTAAGATTACTATATCGACG | 0.742 log2 normalized fluorescence

Row | Sequence | binding signal
20 | CCGGCTGACACGCATTATTAATAGCTAAGATTACTATATCGACG | 0.524 log2 normalized fluorescence
21 | CCGGCTGAATTACTGTATTAATAGCTAAGATTACTATATCGACG | 0.0701 log2 normalized fluorescence
22 | CCGGCTGACACGTGCTCTTAATAGCTAAGATTACTATATCGACG | 0.813 log2 normalized fluorescence
23 | CCGGCGGAGACGATGTTTTAATAGCTAAGATTACTATATCGACG | 0.0761 log2 normalized fluorescence
24 | CCGGCTGAAAGGGGGTATTAATAGCTAAGATTACTATATCGACG | 0.83 log2 normalized fluorescence
25 | CCGGCTGACGACAGGTATTAATAGCTAAGATTACTATATCGACG | 0.106 log2 normalized fluorescence
26 | CCGGCTATCACGTGGTATTAATAGCTAAGATTACTATATCGACG | 0.71 log2 normalized fluorescence
27 | CCGGCTGACTCTTGGTATTAATAGCTAAGATTACTATATCGACG | 0.16 log2 normalized fluorescence
28 | CCGGCAGACACGTGATCTTAATAGCTAAGATTACTATATCGACG | 0.751 log2 normalized fluorescence
29 | CCGGCTTACACATGCTATTAATAGCTAAGATTACTATATCGACG | 0.812 log2 normalized fluorescence
30 | CCGGCTGACGACACGTATTAATAGCTAAGATTACTATATCGACG | 0.2 log2 normalized fluorescence
31 | CCGGCGGACAGGTGGGATTAATAGCTAAGATTACTATATCGACG | 0.375 log2 normalized fluorescence
32 | CCGGCTGACACGTGGTCTTAATAGCTAAGATTACTATATCGACG | 1.02 log2 normalized fluorescence
33 | CCGGCAAACACGTGGTATTAATAGCTAAGATTACTATATCGACG | 1.02 log2 normalized fluorescence
34 | CCGGCTGAAAGCATGTATTAATAGCTAAGATTACTATATCGACG | 0.491 log2 normalized fluorescence
35 | CCGGCTGACCGGGTGTATTAATAGCTAAGATTACTATATCGACG | 0.119 log2 normalized fluorescence
36 | CCGGCTGACACGTGAGCTTAATAGCTAAGATTACTATATCGACG | 0.713 log2 normalized fluorescence
37 | CCGGCCCTCACGTGGTATTAATAGCTAAGATTACTATATCGACG | 0.828 log2 normalized fluorescence
38 | CCGGCTCACACGTGGTATTAATAGCTAAGATTACTATATCGACG | 0.998 log2 normalized fluorescence

Row | Sequence | binding signal
39 | CCGGCTGGCACGTGGGATTAATAGCTAAGATTACTATATCGACG | 0.708 log2 normalized fluorescence
40 | CCGGCTGACACGTGAACTTAATAGCTAAGATTACTATATCGACG | 0.796 log2 normalized fluorescence
41 | CCGGCTGATCGGCGGTATTAATAGCTAAGATTACTATATCGACG | 0.0519 log2 normalized fluorescence
42 | CCGGCCGACACGTGGTATTAATAGCTAAGATTACTATATCGACG | 1.07 log2 normalized fluorescence
43 | CCGGCTGAGCTCCCGTATTAATAGCTAAGATTACTATATCGACG | 0.0359 log2 normalized fluorescence
44 | CCGGCTGACACGTGGTGTTAATAGCTAAGATTACTATATCGACG | 0.534 log2 normalized fluorescence
45 | CCGGCGAGCACGTGGTATTAATAGCTAAGATTACTATATCGACG | 0.525 log2 normalized fluorescence
46 | CCGGCTGACACGTGGCATTAATAGCTAAGATTACTATATCGACG | 0.835 log2 normalized fluorescence
47 | CCGGCTGACGTCACGTATTAATAGCTAAGATTACTATATCGACG | 0.246 log2 normalized fluorescence
48 | CCGGCTTACACGTGGTCTTAATAGCTAAGATTACTATATCGACG | 0.679 log2 normalized fluorescence
49 | CCGGCTCACACGAGGTTTTAATAGCTAAGATTACTATATCGACG | 0.866 log2 normalized fluorescence
50 | CCGGCTGAAGACCAGTATTAATAGCTAAGATTACTATATCGACG | 0.106 log2 normalized fluorescence
51 | CCGGCTGAATAATTGTATTAATAGCTAAGATTACTATATCGACG | -0.0392 log2 normalized fluorescence
52 | CCGGCTGACAGTCGGTATTAATAGCTAAGATTACTATATCGACG | 0.0326 log2 normalized fluorescence
53 | CCGGCTGAACGTGTGTATTAATAGCTAAGATTACTATATCGACG | 0.493 log2 normalized fluorescence
54 | CCGGCTGGGTCGTGGTATTAATAGCTAAGATTACTATATCGACG | 0.0754 log2 normalized fluorescence
55 | CCGGCTGACACGTGCCGTTAATAGCTAAGATTACTATATCGACG | 0.783 log2 normalized fluorescence
56 | CCGGCTGACACGTTGCATTAATAGCTAAGATTACTATATCGACG | 0.792 log2 normalized fluorescence
